High-throughput results deposited in PubChem BioAssay by National Center for Advancing Translational Sciences (NCATS).
Hits are enriched below; roughly 0.95% of the tested compounds scored in any of these assays.
Tb PYK inh = blocks Trypanosoma brucei pyruvate kinase. Q57TT1. TbPYK enzyme, Kinase-Glo Plus ATP luminescence, 45 min. Potency, µM (series often up to 76.8 µM), for the others: at the top dose activity, negative = inhibition, hits mostly inhibitors. 410,000 tested, 0.12% active; further: nearly all actives have a fitted effect of over 50% in size
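Activity of T. brucei pyruvate kinase was followed by Kinase-Glo Plus luminescence after the enzyme reacted 45 min at room temperature with 130 uM ADP (final) and substrate. Test compounds were added before ADP at multiple concentrations.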
Giardia FBPA inh-1 = Giardia lamblia aldolase inhibition; A8B2U2; purified Giardia FBPA; Potency, µM (highest dose often 59.6 µM), for inactives: at the highest dose activity, negative = inhibition, usual class: inhibitors; 290,000 tested, 0.71% active; further: nearly all actives have a fitted effect of over 55% in size
Target sequence (A8B2U2 whole entry, looked up): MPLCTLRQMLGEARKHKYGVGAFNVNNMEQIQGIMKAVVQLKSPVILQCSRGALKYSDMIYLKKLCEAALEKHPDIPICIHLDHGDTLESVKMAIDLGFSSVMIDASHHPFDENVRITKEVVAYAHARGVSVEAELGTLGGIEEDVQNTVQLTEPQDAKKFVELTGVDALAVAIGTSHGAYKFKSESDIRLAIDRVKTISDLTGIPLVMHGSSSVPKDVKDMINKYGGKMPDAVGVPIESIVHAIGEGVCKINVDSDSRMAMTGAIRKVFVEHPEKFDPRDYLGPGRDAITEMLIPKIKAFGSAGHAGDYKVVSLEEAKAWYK
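Giardia FBPA (40 nM reagent) was preincubated 10 min at RT with compound (up to 57.5 uM final), then substrate plus GAPDH/TPI/NAD/arsenate coupling system with diaphorase/resazurin was added; resorufin fluorescence (525/598 nm) was read after 20 min.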
RE007 growth inh = less growth of the S. pombe RE007 Vpr strain; S. pombe RE007 Vpr strain, BacTiter-Glo ATP luminescence, 24 h; Potency, µM (series often up to 92.2 µM), without a hit: at the top dose activity change, negative = less growth, usual class: inhibitors; 360,000 tested, 0.21% active; AID 651644; active means well fitted falling curve with a large enough effect; inconclusive means small, poorly fitted or top-dose-only effect; inactive means no such curve, though single readings can be large or run the other way; further: nearly all actives have a fitted effect of over 50% in size
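Fission yeast RE007 carrying one integrated HIV-1 vpr copy, seeded at OD 0.01 in PMG+AL medium with 23 nL pinned compound. Grown 24 h at 30 degrees; viability read by BacTiter-Glo luminescence after 5 min.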
LmPK inh = LmPK (Leishmania mexicana) enzyme inhibition; Q27686; purified LmPK, Kinase-Glo ATP luminescence, 1 h; Potency, µM (highest dose often 57.5 µM), for inactives: at the top dose activity change, negative = inhibition, usual class: inhibitors; 290,000 tested, 0.37% active; AID 1721
Target sequence (Q27686 whole entry, looked up): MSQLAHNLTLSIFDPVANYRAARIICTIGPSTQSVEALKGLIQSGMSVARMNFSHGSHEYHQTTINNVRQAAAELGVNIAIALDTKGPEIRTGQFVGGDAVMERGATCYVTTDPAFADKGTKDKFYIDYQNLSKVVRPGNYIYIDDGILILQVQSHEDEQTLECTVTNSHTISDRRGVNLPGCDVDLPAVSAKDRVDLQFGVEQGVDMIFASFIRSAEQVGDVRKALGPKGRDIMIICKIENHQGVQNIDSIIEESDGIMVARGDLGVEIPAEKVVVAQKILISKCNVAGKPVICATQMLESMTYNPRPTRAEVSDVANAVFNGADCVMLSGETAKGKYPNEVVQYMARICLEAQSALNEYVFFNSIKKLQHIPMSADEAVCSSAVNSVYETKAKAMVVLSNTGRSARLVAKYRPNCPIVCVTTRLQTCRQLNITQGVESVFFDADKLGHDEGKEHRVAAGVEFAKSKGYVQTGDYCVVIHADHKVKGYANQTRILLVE
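Pyruvate kinase activity monitored as ATP production (luciferase luminescence). Conditions: 0.1 nM enzyme, 0.5 mM PEP, 0.1 mM ADP, 1 h, RT; normalized against uninhibited and no-enzyme wells.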
Giardia growth = inhibitors of Giardia lamblia growth | Giardia lamblia trophozoite growth inhibition | shares compounds with Giardia FBPA inh-1 | Potency, µM (highest dose often 57.5 µM), for the others: at the highest dose activity change, negative = inhibition, usual class: inhibitors | 1,500 tested, 5% active | AID 2785;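 further: trophozoites exposed to compound for 48 h at 37 °C; nearly all actives have a fitted effect of over 70% in size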
Mammal cell tox = counter-screen for Giardia aldolase inhibitors: mammalian cell toxicity | shares compounds with Giardia FBPA inh-1 | mammalian cell viability counter-screen, qHTS | Potency, µM (doses to about 57.5 µM), for inactives: at the highest dose viability change, negative = toxicity, most hits filed as inhibitors | 1,500 tested, 4% active;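 further: Chinese hamster ovary cells used as mammalian cytotoxicity surrogate; viability measured as cellular ATP by luminescence; compound exposure lasted 48 h before reading; nearly all actives have a fitted effect of over 60% in size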
Giardia FBPA inh-2 = confirmation of Giardia fructose-bisphosphate aldolase inhibitors | shares compounds with Giardia FBPA inh-1 | purified Giardia aldolase enzyme activity, qHTS | Potency, µM (series often up to 57.5 µM), for the others: at the top dose activity change, negative = inhibition, most hits filed as inhibitors | 1,500 tested, 5% active | AID 2787; further: nearly all actives have a fitted effect of over 45% in size
Rabbit FBPA inh = rabbit FBP aldolase inhibition by Giardia aldolase hits. Rabbit muscle FBPA enzyme inhibition, selectivity counter-screen. AID 2794. shares compounds with Giardia FBPA inh-1. Potency, µM (titrated, usually from 57.5 µM), for inactives: top-dose activity, negative = inhibition, hits mostly inhibitors. 1,500 tested, 4% active; further: nearly all actives have a fitted effect of over 60% in size
GAPDH coupling = counter-screen for Giardia aldolase inhibitors: GAPDH coupling enzyme; 1,500 tested, 6% active; shares compounds with Giardia FBPA inh-1; AID 2795; GAPDH coupling enzyme counterscreen, biochemical, qHTS; Potency, µM (series often up to 57.5 µM), for the others: top-dose activity change, negative = inhibition, most hits filed as inhibitors; further: nearly all actives have a fitted effect of over 55% in size
* marks the source's active call; other numbers are inactive results; ? = inconclusive; nt = not tested or not shown; [ ] = another dose, or the depositor's remark. Unless noted, the call rests on the fitted dose curve; in most records, active means well fitted curve in the direction sought with a large enough effect; inconclusive means small, poorly fitted or top-dose-only effect, or another doubt; inactive means no such curve, though single readings can be large; an effect the other way counts as inactive or inconclusive. On the % scale 0 is the no-effect control and ±100 the full control effect; potency means the concentration at half of the fitted maximal effect.

SMILES | Tb PYK inh | Giardia FBPA inh-1 | RE007 growth inh | LmPK inh | Giardia growth | Mammal cell tox | Giardia FBPA inh-2 | Rabbit FBPA inh | GAPDH coupling
Cc1cc(N/N=C(/CCC(=O)O)C(=O)O)nc2ccccc12 | -5% | 16µM* | 5% | -6% | 6%[10.4 µM] | -4% | -3% | -21% | ?
NC(=S)NNc1cccc(Cl)c1 | -3% | 13µM* | ? | 4% | 48% | 8% | -16% | -5% | -7%
O=C(c1ccco1)N1CCN(Cc2cccc3ccccc23)CC1 | 14% | 16µM* | -8% | -2% | ? | -3% | 4% | 7% | 8%
Cc1ccc(CN2CCC(N3CC(C)OC(C)C3)CC2)cc1 (stereo not given) | 5% | 16µM* | -5% | -5% | ? | 5% | 3% | 5% | 1%
CCOc1ccc(NC(=O)CCc2nnc3n(C)c(=O)c4sccc4n23)cc1 | 4% | nt | nt | nt | nt | nt | nt | nt | nt
COc1cc(/C=C2\SC(c3ccccc3)=NC2=O)cc(Cl)c1O | ? | 5.6µM* | -3% | ? | 54% | 5% | -26% | -26% | 2%
COc1cccc2c1nc(C)c1cc(C)oc12 | 4% | 3% | -30% | 4% | nt | nt | nt | nt | nt
CCOC(=O)c1ccc(N2CSC3=C(C#N)C(c4cccs4)CC(=O)N3C2)cc1 (stereo not given) | ? | 20µM* | -18% | 2% | 25% | -18% | -13% | -23% | -7%
O=C(Nc1ccc(F)cc1)Oc1ccc[nH]c1=O | 6% | ? | nt | -5% | 7%[38.3 µM] | -17% | 0.46µM* | ? | -30%
C=CCNC(=S)N/N=C1\CCS(=O)(=O)c2ccccc21 | 2% | 7.1µM* | -12% | 1% | -19% | 12% | 12% | 8% | 5%
COc1ccc(C(=O)NC(=S)N2CCNC(=O)C2)cc1Br | -18% | 18µM* | 6% | 1% | 85% | 3% | 4% | 1% | 16%
COc1ccc(CN2CCN(CCCc3ccccc3)CC2)c(OC)c1 | nt | 16µM* | nt | 0% | 8% | -14% | -1% | 5% | 13%
C=CCN(CC=C)CCOc1ccc(C)cc1[N+](=O)[O-] | 16% | 20µM* | -1% | -5% | ? | 2% | -1% | 1% | -4%
Cc1cccc(NNC(N)=S)c1 | -2% | 20µM* | ? | -1% | 11% | 11% | 0% | 0% | 10%
CC(=O)N/N=C/c1c(C)[nH]n(-c2ccccc2)c1=O | -2% | 16µM* | -3% | -3% | 0%[10.4 µM] | -10% | -7% | -17% | -19%
Brc1ccccc1CN1CCN(Cc2c[nH]c3ccccc23)CC1 | 22% | nt | -6% | nt | nt | nt | nt | nt | nt
COc1cccc(NC(=O)c2c(-c3ccc(C)cc3)nnc3ccccc23)c1 | -1%[15.4 µM] | nt | nt | nt | nt | nt | nt | nt | nt
O=C(Cc1c(F)cccc1Cl)NNC(=S)Nc1ccc(S(=O)(=O)Nc2ncccn2)cc1 | -2% | 14µM* | -7% | 0% | 3%[10.4 µM] | 4% | 20% | 20% | 27%
CCC(Sc1ncnc2sc3c(c12)CCCC3)C(=O)OCC(C)C (stereo not given) | -3% | nt | nt | nt | nt | nt | nt | nt | nt
O=C(CSc1n[nH]c(-c2ccccc2)n1)c1ccc(O)c(O)c1 | -11% | 8.9µM* | -3% | 8% | -18%[10.4 µM] | -16% | -28% | -24% | -13%
COC(=O)C1=C(O)/C(=C\c2sccc2C)N=C1C | -4% | -7% | -23% | -12% | nt | nt | nt | nt | nt
COC(=O)N[C@@H](/C=C/c1ccccc1)/C(C(=O)OC)=C(\C)NCc1ccccc1 | nt | -9% | nt | nt | nt | nt | nt | nt | nt
Cc1[nH]n(-c2ccccc2)c(=O)c1/C=N/NC(=O)COc1ccccc1[N+](=O)[O-] | -2% | ? | 7% | 2% | nt | nt | nt | nt | nt
O=C(CSc1cccc[n+]1[O-])N1CCCCCC1 | -4% | -1% | 9% | -4% | nt | nt | nt | nt | nt
CCOc1ccc(NC(=O)Cn2ncc3c2-c2cc(C)ccc2OC3)cc1 | 6% | nt | nt | nt | nt | nt | nt | nt | nt
SMILES | Tb PYK inh | Giardia FBPA inh-1 | RE007 growth inh | LmPK inh | Giardia growth | Mammal cell tox | Giardia FBPA inh-2 | Rabbit FBPA inh | GAPDH coupling
c1ccc2c3c(cc(N4CCOCC4)c2c1)OC1(N2CCOCC2)CCCCC1O3 (stereo not given) | 1% | 0.56µM* | -6% | 3% | ? | -9% | 7.1µM* | ? | 25µM*
CCCCN(C)S(=O)(=O)c1ccc(C(=O)Nc2nnc(C3=COCCO3)o2)cc1 | 2% | 18µM* | -2% | 1%[11.5 µM] | ? | 14% | 5% | 1% | 3%
CC(=O)N1CCC(=NNc2nc3ccccc3[nH]2)CC1 | 6% | 18µM* | 6% | -4% | ? | 0% | -10% | -6% | 3%
CCC1CCCCN1S(=O)(=O)c1ccc(C(=O)Nc2nnc(-c3ccccc3Cl)o2)cc1 (stereo not given) | 6% | ? | 5% | 1% | nt | nt | nt | nt | nt
Cc1ccc(N2C(=O)C(CC(=O)Nc3cccc(F)c3)N(CCc3ccccc3F)C2=O)cc1 (stereo not given) | 1% | nt | nt | nt | nt | nt | nt | nt | nt
CCOc1cc(/C=N/Nc2nnc(C)n2N)ccc1O | 2% | 16µM* | 7% | -1% | -17% | 14% | ? | ? | ?
CC1(C)SC2C(NC(=O)C(c3ccccc3)S(=O)(=O)O)C(=O)N2C1C(=O)O (stereo not given) | -14% | nt | nt | nt | nt | nt | nt | nt | nt
N#Cc1cc(-c2ccccc2)[nH]c1-c1nccc2ccccc12 | -2% | -9% | nt | 1% | nt | nt | nt | nt | nt
Cc1cc(C(=O)Nc2c(C)nc3ccccn3c2=O)ccc1[N+](=O)[O-] | 2% | nt | nt | nt | nt | nt | nt | nt | nt
O=c1c2cn[nH]c2[nH]c(=S)n1-c1ccccc1F | ? | 7.1µM* | 6% | -1% | 2%[38.3 µM] | -2% | -3% | -6% | -1%
O=C(Nc1ncn[nH]1)c1ccccc1O | -1% | 20µM* | -4% | -2% | ? | -3% | -12% | -3% | 8%
COc1cc(O)c(C(=O)c2ccccc2)cc1S(=O)(=O)O | 3% | 6% | nt | nt | nt | nt | nt | nt | nt
Cc1nnc(SCC2=C(C(=O)O)N3C(=O)C(NC(=O)Cn4nc(C(F)F)cc4C)C3SC2)s1 (stereo not given) | -4% | 14µM* | 8% | -1% | 7%[10.4 µM] | 7% | -6% | 1% | -1%
O=C(NC1CC(=O)N(c2ccc(F)cc2)C1)C1CCCC1 (stereo not given) | -6% | nt | nt | nt | nt | nt | nt | nt | nt
